Compounds without any hit were thinned out: in the full panel of roughly 83,000, 20% have a hit.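 The test compound was applied at a single concentration to cells in 96-well plates for 48 hours, and percent growth was recorded.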 A number with no mark means an inactive call. Active and inactive are the calls of the source. Rule for the calls: active = growth percent below 10; inactive = the rest.
The compounds below were run on HL-60(TB) leukemia (assay: NCI-60 one-dose screen, 48 h (100 = growth as untreated, 0 = no growth, -100 = all killed)). Details: 10 µM unless noted.
COc1ccc2nc(Cl)c(/C=C3\CC(c4ccccc4)=NN(c4ccccc4)C3=O)cc2c1 gave a growth of 99%. With COc1cc(-c2nn(-c3cccc(NC(=O)Nc4cc(C(F)(F)F)cc(C(F)(F)F)c4)c3)cc2-c2ccncc2)ccc1Cl the growth was -20.2% (active). Work on O=C(c1ccc(Nc2nccc(NCCCNc3ccnc4cc(Cl)ccc34)n2)cc1)N1CCCCC1 yielded a growth of 22.4%. Compound O=C(O)c1ccc(P(=O)(O)O)c([N+](=O)[O-])c1 has a growth of 100%. Cn1cc(-c2ccc3ncc(-c4ccc(CC(=O)Nc5cc(C(C)(C)C)no5)cc4)nc3c2)cn1 was tested, and the growth was 40.4%. With CC(=O)OCC1OC(OC2=C(CC=C(C)C)C(=O)c3ccccc3C2=O)C(OC(C)=O)C(OC(C)=O)C1OC(C)=O (stereo not given) the growth was -36.7% (active). Work on O=c1[nH]nc(-c2ccc(Cl)cc2)cc1Cc1cccc([N+](=O)[O-])c1 yielded a growth of 109%. O=C(NCCN1CCCC1)n1cc(-c2ccncc2)c(-c2cc(O)cc(Cl)c2)n1 was tested, and the growth was 95%. For COc1cc(/C=C/C(=O)c2c(C)nc3ccccc3c2C)ccc1OCCCOc1cc2c(cc1OC)C(=O)N1CCC[C@H]1C=N2, the growth was -33% (active). In the case of Cc1ccc(CNc2c3ccccc3nc3ccccc23)cc1, the growth is reported as 25.5%. In the case of Cc1c2c(cn1Cc1ccccc1)CCc1cn(C)nc1-2, the growth is reported as 63.4%. [O-]/[N+](=C\C=C\c1ccccc1)c1ccccc1 was tested, and the growth was 82.3%. For CCCCCc1c(C)[nH]c(/C=C2\N=C(c3ccc[nH]3)C=C2OCc2ccccc2)c1C, the growth was -47.5% [100 µM] (active). COCc1nc2ccccc2[nH]1 was tested, and the growth was 96.5%. For COc1ncnc2c1cnn2C, the growth was 114%. In the case of COc1cc2oc(-c3cccc(C(=O)Nc4ccc(Cl)cc4)c3)cc(=O)c2c(O)c1OC, the growth is reported as 85.6%. [O-][n+]1ccccc1CCN(O)CCc1cccc[n+]1[O-] showed a growth of 74.2%. CC(=O)OC1Oc2ccccc2-c2oc3nc(=N)n(C)c-3cc21 (stereo not given) gave a growth of 94.4%. In the case of Cn1c2ccccc2c2c3[nH][nH]c(=O)c3c3c4ccccc4[nH]c3c21, the growth is reported as 4.77% (active). N#Cc1c(-c2ccccc2)cc(-c2ccccc2)n(CCCCC(=O)NO)c1=O showed a growth of 11%. With O=C(CNCCN1CCOCC1)N1c2cccc3cccc(c23)N(C(=O)CNCCN2CCOCC2)C1c1cn(-c2ccccc2)nc1-c1cccc([N+](=O)[O-])c1 the growth was 67.6%. CCCC1CCCCN1C(=O)OCC(C)C (stereo not given) gave a growth of 107%. For CCCNC(=O)Oc1ccc(/C(=C(/C)Cc2ccc(OC)cc2)c2ccc(OCCN3CCCCC3)cc2)cc1, the growth was 58.6%. With CSc1nnc(-c2cc3c([nH]c4ccccc43)c(-c3cccc(O)c3)n2)n1-c1ccc(C)cc1 the growth was -16.1% (active). In the case of N#CCCCCCn1c2ccccc2c2c3c(c4c5ccccc5n(CCCCCC#N)c4c21)C(=O)N(O)C3=O, the growth is reported as 64.3%. O=C(Cn1cc(CN2C(=O)c3ccccc3S2(=O)=O)nn1)Nc1cccc(Cl)c1 was tested, and the growth was 103%. Clc1ccccc1-c1nc(Nc2nc3ccccc3s2)nc(C(Cl)(Cl)Cl)n1 was tested, and the growth was 32.9%. In the case of COc1ccc(C2N(c3cc(OC)c(OC)c(OC)c3)C(=O)C2(F)F)cc1F (stereo not given), the growth is reported as 0.936% (active). Compound Clc1cn2cc(-c3ccc(Cl)c(Cl)c3Cl)nc2s1 has a growth of 85.3%. Cc1nn(-c2nc(-c3cc4ccccc4oc3=O)cs2)c(C)c1N=Nc1ccccc1 gave a growth of 101%. In the case of Cc1ccncc1C(=O)O, the growth is reported as 106%. CCCCC1COc2cccc3c(SCC(=O)N(C)c4cccc5ccccc45)cc[n+]1c23 (stereo not given) showed a growth of 89.8%. Compound Cc1c(Cl)cccc1NC(=O)CCCl has a growth of 73.6%. Work on O=C(Nc1ccc(-n2cc(-c3ccncc3)c(-c3ccc(O)c(Cl)c3)n2)cc1)c1ccc(Cl)c(C(F)(F)F)c1 yielded a growth of 10.9%. COc1ccc(NC(=O)CSc2nnc(-c3cc(-c4ccccc4)nc4ccccc34)n2-c2ccccc2)cc1 showed a growth of 105%. COc1ccc(C2CC(c3cc(OC)c(OC)c(OC)c3)=NN2C(C)=O)cc1OCC(=O)Nc1nc2ccc(C(F)(F)F)cc2s1 (stereo not given) gave a growth of 79.1%. In the case of COc1ccc(/C=C(/C(=O)N2CCN(c3ccc(C)cc3)CC2)c2cc(OC)c(OC)c(OC)c2)cc1N, the growth is reported as -24.2% (active). For O=C(COc1ccc(/C=C2\Oc3ccc4ccccc4c3C2=O)cc1)c1ccc(Cl)cc1, the growth was 86.5%. In the case of O=C(N/N=C\c1ccc(Cl)cc1)C(=O)N/N=C\c1ccc(Cl)cc1, the growth is reported as 108%. Compound CNc1ccc(Nc2cccc(C)c2)c2c1C(=O)c1ccccc1C2=O has a growth of 80.6%.
